From PubChem BioAssay (NCATS)
Values joined by “and” are separate entries in the source; they are usually repeats but may differ in a detail not shown here. Equal entries are not always repeated. Records with an inconclusive call do not appear. Unmarked numbers belong to inactive results. Active and inactive are the calls of the source. The call rests on the fitted dose curve; in most records, active means well fitted inhibition curve with a large enough effect; inconclusive means small, poorly fitted or top-dose-only effect; inactive means no such curve, though single readings can be large or run the other way.

Test: Primary qHTS for inhibitors of nuclear receptor binding SET domain protein 2 (NSD2) in an RCH-ACV wild type WT cells (2C) (AID 1645877); further: nearly all actives have a fitted effect of over 70% in size
Settings: RCH-ACV (leukaemia line) NSD2 WT (2C) viability, CellTiter-Glo, 72 h; series mostly up to 44.9 µM; activity change, negative = cell killing: at the top concentration
On the % scale 0 is the no-effect control and ±100 the full control effect; potency means the concentration at half of the fitted maximal effect.

| SMILES | activity change, negative = cell killing | Potency | outcome |
| --- | --- | --- | --- |
| COc1ccc(CNC(=O)c2sc3nc(C)cc(C)c3c2N)cc1 | -25% |  |  |
| O=C(O)C1CN(Cc2ccc(-c3nc4cc(Cc5ccccc5F)ccc4s3)c(F)c2)C1 | 2.02% [at 9.23 µM] |  |  |
| Cc1cc(=O)oc2c(C=O)c(O)ccc12 |  | 16.3 µM (active) |  |
| COc1cc(/C=C/CO)cc(OC)c1O[C@@H]1O[C@H](CO[C@@H]2O[C@H](CO)[C@@H](O)[C@H](O)[C@H]2O)[C@@H](O)[C@H](O)[C@H]1O |  |  | inactive [at 17.3 µM] |
| C=C1C(=O)O[C@@H]2/C=C(\C)C(=O)/C=C/[C@](C)(O)C[C@@H](OC(=O)C(C)C)[C@@H]12 |  | 0.284 µM (active) |  |
| C[C@@H]1O[C@@H](O[C@H]2[C@H](O[C@H]3[C@H](O[C@H]4CC[C@@]5(C)C(CC[C@]6(C)C5CC=C5[C@@H]7CC(C)(C)C[C@@H](O)[C@]7(C)CC[C@]56C)[C@@]4(C)CO)O[C@H](C(=O)O)[C@@H](O)[C@@H]3O)OC[C@H](O)[C@@H]2O)[C@H](O)[C@H](O)[C@H]1O (some centres undefined) | -3.15% [at 9.23 µM] |  |  |
| CC(C)(O)/C=C/CC(C)(O)C1C(O)CC2(C)C3CCC4C(C)(C)C(=O)CCC4(C)C3CCC12C (centres undefined) | -15.6% [at 17.3 µM] |  |  |
| CC1CCC2C(C(=O)O)=COC(O[C@@H]3O[C@H](CO)[C@@H](O)[C@H](O)[C@H]3O)C12 (some centres undefined) | -20.7% |  |  |
| CC(=O)OC/C=C(\C)C(CC1C(C)=C(OC(C)=O)C(=O)C2C(C)(C)C(O)CCC12C)OC(C)=O (centres undefined) | -8.14% [at 17.3 µM] |  |  |
| COc1cc2nc(N3CCC(N4CCCCC4)CC3)nc(NC3CCCCCC3)c2cc1OC |  | 2.3 µM (active) |  |
| CC1(C)C=CN2C(=O)C3=CCCN3C(=O)[C@@H]2C[C@@]12Nc1ccccc1C2=O | -8.61% |  |  |
| C=C(C)C1CCC(C)C12CC(O)C1(C)OC1C2OC(=O)C(N)CCC(=O)O (centres undefined) | -9.62% |  |  |
| COc1ccc(-c2cnc3ccc(NCc4ccc(S(N)(=O)=O)cc4)nn23)cc1OC |  | 7.28 µM (active) |  |
| COc1ccc2[nH]c3c(-c4cccc5ccccc45)nccc3c2c1 |  | 0.578 µM (active) |  |
| C/C1=C\CCC(C)CCO[C@@H]2O[C@H](CO[C@@H]3OC[C@H](O)[C@H](O)[C@H]3OC1=O)[C@@H](O)[C@H](O)[C@H]2O (some centres undefined) | -0.96% [at 17.3 µM] |  |  |
| CC1C=CC2CCCCC2C1CCC1CC(O)CC(=O)O1 (centres undefined) | -7.51% |  |  |
| COc1cc2c(cc1O)CC[C@H]1[C@@H]2CC[C@]2(C)[C@H](O)CC[C@@H]12 |  | 0.916 µM (active) |  |
| O=C(O)Cc1cn(C2OCC(O)C(O)C2O[C@@H]2O[C@H](CO)[C@@H](O)[C@H](O)[C@H]2O)c2ccccc12 (some centres undefined) |  |  | inactive [at 17.3 µM] |
| CC(C)c1c2cc(-c3ccnc(NC4CCC(NC5CCOCC5)CC4)n3)ccc2nn1C (centres undefined) |  | 129 nM (active) and 93.4 nM (active) |  |
| CC12CCC(OC3OC(CO)C(O)C(OC4OC(CO)C(O)C(O)C4O)C3O)CC1=CCC1C2CCC2(C)/C(=C3/COC(=O)C3)CCC12O (centres undefined) | -8.57% [at 17.3 µM] |  |  |

| SMILES | activity change, negative = cell killing | Potency | outcome |
| --- | --- | --- | --- |
| CC1(C)CC[C@]2(C(=O)O[C@@H]3O[C@H](CO)[C@@H](O)[C@H](O)[C@H]3O)CC[C@]3(C)C(=CCC4[C@@]5(C)CC[C@H](O[C@@H]6O[C@H](C(=O)O)[C@@H](O)[C@H](O)[C@H]6O)C(C)(C)C5CC[C@]43C)C2C1 (some centres undefined) | 4.17% [at 9.23 µM] |  |  |
| CCN(CC)c1ccc2c(O)c(C=Nc3ccc(CC(=O)O)c(-c4c5c(nc6ccccc46)CCC(C(=O)NN)C5)c3)c(=O)oc2c1 (centres undefined) |  | 4.59 µM (active) |  |
| CC(=O)O[C@@H]1[C@@H](OC(=O)/C=C/c2ccccc2)[C@@H](OC(C)=O)[C@H](O[C@H]2[C@@H]3C=CO[C@@H](O[C@@H]4O[C@H](CO)[C@@H](O)[C@H](O)[C@H]4O)[C@@H]3[C@@]3(CO)O[C@@H]23)O[C@H]1C | 2.29% [at 17.3 µM] |  |  |
| CC1CCC23COC(=O)C2=CC(O)CC3C1(C)CCC1=CC(O)OC1=O (centres undefined) |  |  | inactive |
| CN(C)CCCCC(=O)Nc1ccc(NC(=S)NC(=O)c2ccc(C(C)(C)C)cc2)cc1 |  | 2.3 µM (active) |  |
| CC(=O)/C=C/[C@H]1[C@](C)(O)[C@@H](O)[C@H](OC(C)=O)C2C(C)(C)CCC[C@@]21C (some centres undefined) | 0.147% |  |  |
| Cc1nc([C@](C)(O)CO)sc1-c1cnc(N)c(O[C@H](C)c2cc(F)ccc2-n2nccn2)c1 |  | 13.2 µM (active) |  |
| O=S(=O)(NCC1CC1)c1ccc(Nc2nccc(N3CCCc4cc(O)ccc43)n2)cc1 |  | 1.15 µM (active) |  |
| CN(C)C/C=C/C(=O)Nc1cccc(C(=O)Nc2ccc(Nc3nccc(-c4cccnc4)n3)cc2)c1 |  | 0.578 µM (active) |  |
| O=S(=O)(c1ccc(S(=O)(=O)n2cnc3ccccc32)cc1)N1CCCCCC1 | -26.4% [at 17.3 µM] |  |  |
| COC(=O)c1ccccc1O[C@@H]1O[C@H](CO)[C@@H](O)[C@H](O)[C@H]1O[C@@H]1O[C@@H](C)[C@H](O)[C@@H](O)[C@H]1O |  |  | inactive [at 17.3 µM] |
| COC1CC(O[C@H]2CC[C@@]3(C)C(=CC[C@]4(O)C3[C@H](OC(C)=O)[C@@H](OC(=O)c3ccccc3)[C@]3(C)[C@@H](C(C)=O)CC[C@@]34O)C2)OC(C)C1OC1CC(OC)C(OC2CC(OC)C(OC3OC(C)C(OC4OC(CO)C(O)C(O)C4O)C(OC)C3O)C(C)O2)C(C)O1 (some centres undefined) | -8.43% [at 9.23 µM] |  |  |
| C=C[C@@]12COC(=O)C(=C)C1[C@@H](O)[C@H](C(=C)C(=O)OC)[C@@H](OC(=O)C(=C)CO)C2 (some centres undefined) |  | 7.09 µM (active) |  |
| C=C(C(=O)O)C1CCC2(C)CCC(O)C(C)(O)C2C1 (centres undefined) | -4.39% |  |  |
| NC[C@@](O)(c1ccc(Cl)cc1)c1ccc(-c2cn[nH]c2)cc1 |  | 4.59 µM (active) and 4.68 µM (active) |  |
| CC1(C)CC[C@]2(C(=O)O)[C@H](O)C[C@]3(C)C(=CCC4[C@@]5(C)CC[C@H](O[C@@H]6O[C@H](CO[C@@H]7OC[C@H](O)[C@H](O)[C@H]7O[C@@H]7OC[C@@H](O)[C@H](O)[C@H]7O)[C@@H](O)[C@H](O)[C@H]6O[C@@H]6O[C@H](CO)[C@@H](O)[C@H](O)[C@H]6O)C(C)(C)C5CC[C@]43C)[C@@H]2C1 (some centres undefined) | -6.47% [at 9.23 µM] |  |  |
| O=C(O)c1cccc(S(=O)(=O)N2CCc3ccccc3C2)c1 | -4.52% |  |  |
| NC(=O)[C@H]1CCS[C@@H]2C[C@]3(CCCN3C(=O)Cc3ccc(NC(=O)COc4ccc(Cl)cc4Cl)cc3)C(=O)N12 |  | 5.25 µM (active) |  |
| COc1cc2c(c(OC)c1CC=C(C)C)C[C@H](c1ccc(O)cc1O)CO2 | -39.8% |  |  |
